Records with an inconclusive call do not appear. The source made the active and inactive calls. Calls come from the whole dose curve; as a rule, active = well fitted cell-killing curve with a large enough effect; inconclusive = small, poorly fitted or top-dose-only effect; inactive = flat fitted curve, though single readings scatter.
Test: qHTS of pediatric cancer cell lines to identify multiple opportunities for drug repurposing: Primary screen for TC32 cells (AID 1347089); note: nearly all actives have a fitted effect of over 60% in size
Conditions: TC32 Ewing sarcoma viability, CellTiter-Glo luminescence, 48 h; series mostly up to 45.8 µM; activity change, negative = cytotoxic: at the top concentration
Source text: Drug repurposing or repositioning has been offered as a strategy for drug development in oncology programs. This approach has special potential for childhood cancers and other rare or orphan diseases, where the expected return on new drug development has been a disincentive to pharmaceuticals.
In this project we exploit the poly-pharmacology of drugs to discover new indications via phenotypic screening of a panel of 19 well-characterized cell lines derived from solid tumors seen in children and adolescents. The goal is to identify approved drugs with previously unrecognized anticancer properties that has the potential to reveal new mechanisms and biological processes involved in carcinogenesis or drug resistance. We employed a titration-based paradigm (quantitative high-throughput screening or qHTS), where all compounds were tested at multiple concentrations for their effect on cell viability. Concentration-response curves (CRCs) were derived directly from the primary screen, and both potency and efficacy values were used to identify compounds with robust bioactivity profiles. We screened the NIH Chemical Genomics Center (NCGC) Pharmaceutical Collection (NPC) and Mechanism Interrogation Plate (MIPE) small molecule collections of approved and investigational compounds against these cell lines; and measured metabolically active cells after 48 hours of compound treatment as a proxy for cell viability.
Assay Submitter: Nathalia J. Martinez, National Center for Advancing Translational Sciences, National Institutes of Health, Rockville, MD, USA; email: natalia.martinez@nih.gov
[1] Shen, M et al. Quantitative high-throughput phenotypic screening of pediatric cancer cell lines identifies multiple opportunities for drug repurposing. Oncotarget 2017 Dec 19;9(4):4758-4772. PMID 29435139.
The cells were obtained from University of North Carolina (UNC), Pediatric Preclinical Testing Program (PPT), and Coriell Institute (CI).
qHTS cell viability assay:
Cells were assayed in growth media at a density of 500-1,000 cells/well. Five microliters of cells were dispensed into 1,536-well, white, solid-bottom, TC-treated plates (Greiner Bio One) using a multidrop dispenser and incubated at 37 degrees C, 5% CO2, under a humidified atmosphere for 5 hours. Twenty-three nanoliters of compounds and controls (neutral control DMSO or positive control bortezomib at final concentration of 2.3 uM) were subsequently transferred by Kalypsys pintool. For primary screens, the MIPE collection was tested at 11-point dilutions (final concentrations range from 0.78 nM to 46 µM) and the NPC collection at 8-point dilutions (final concentrations range from 0.59 nM to 46 µM). Compounds tested in follow-up screens were assayed at 11-point dilutions. Cells were incubated for 48 hours, followed by addition of 3 uL of CellTiter-Glo (Promega). After a 15min incubation at room temperature, samples were analyzed for luminescence intensity using a ViewLux High-throughput CCD imager equipped with clear filters.
% is set by controls: 0 for no effect and ±100 for the full control effect; potency is the fitted concentration of half-maximal effect.

Which “activity change, negative = cytotoxic” value does the source give for `CCCCNc1ccc(C(=O)OCCN(C)C)cc1` here?
The value was 3.86% (inactive).

With `CC(C)NNC(=O)c1ccncc1` as the molecule, how does the “activity change, negative = cytotoxic” value read?
Its value is 7.41% (inactive).

For `CCCN(CCC)C(=O)C(CCC(=O)O)NC(=O)c1ccccc1` (stereo not given), which “activity change, negative = cytotoxic” value is on record?
Its value is 8.22% (inactive).

For `CNCCCN1c2ccccc2CCc2ccccc21`, which “activity change, negative = cytotoxic” value is on record?
The value was 4.2% (inactive).

With `Cc1nc2ccccn2c(=O)c1CCN1CCC(C(=O)c2ccc(F)cc2)CC1` as the molecule, how does the “activity change, negative = cytotoxic” value read?
The value was -4.57% (inactive).

For `Cc1ccc(/C(=C\CN2CCCC2)c2ccccn2)cc1`, which “activity change, negative = cytotoxic” value is on record?
Its value is 5.63% (inactive).

With `Cc1cccc(C)c1NC(=O)C(C)N` (stereo not given) as the molecule, how does the “activity change, negative = cytotoxic” value read?
Its value is 2.93% (inactive).

For `Cc1nc2sccn2c(=O)c1CCN1CCC(=C(c2ccc(F)cc2)c2ccc(F)cc2)CC1`, which “activity change, negative = cytotoxic” value is on record?
The value was 3.63% (inactive).

With `c1cc(CN2CCCCC2)cc(OCCCNc2nc3ccccc3s2)c1` as the molecule, how does the “activity change, negative = cytotoxic” value read?
Its value is -13.5% (inactive).

With `Nc1c2c(nc3ccccc13)CCCC2O` (stereo not given) as the molecule, how does the “activity change, negative = cytotoxic” value read?
Its value is 14.6% (inactive).

For `Nc1ncn([C@@H]2O[C@H](CO)[C@@H](O)[C@H]2O)c(=O)n1`, which Potency is on record?
The Potency was 11.8 µM (active).

For `CC1=C(C)C(=O)C(CCCCC#CCCCC#CCO)=C(C)C1=O`, which “activity change, negative = cytotoxic” value is on record?
Its value is 7.78% (inactive).

For `CO[C@@]1(NC(=O)CSCC#N)C(=O)N2C(C(=O)O)=C(CSc3nnnn3C)CS[C@@H]21`, which “activity change, negative = cytotoxic” value is on record?
Its value is -1.57% (inactive).

For `COCCc1ccc(OCC(O)CNC(C)C)cc1` (stereo not given), which “activity change, negative = cytotoxic” value is on record?
The value was 8.38% (inactive).

For `CCCOc1ccccc1-c1nc2n[nH]nc2c(=O)[nH]1`, which “activity change, negative = cytotoxic” value is on record?
The value was 3% (inactive).

For `COC(=O)[C@@H](N)Cc1ccc(O)c(O)c1`, which “activity change, negative = cytotoxic” value is on record?
Its value is -0.358% (inactive).

With `NC(N)=N/N=C/c1c(Cl)cccc1Cl` as the molecule, how does the “activity change, negative = cytotoxic” value read?
Its value is 0.762% (inactive).

With `Cc1scc2c1N(C(=O)CN1CCN(C)CC1)c1ccccc1NC2=O` as the molecule, how does the “activity change, negative = cytotoxic” value read?
Its value is 2.3% (inactive).

With `CC(=O)[C@@]1(O)CC[C@H]2[C@@H]3CCC4=CC(=O)CC[C@]4(C)[C@H]3CC[C@@]21C` as the molecule, how does the “activity change, negative = cytotoxic” value read?
Its value is 4.89% (inactive).

For `Cc1ccc(=O)n(-c2ccccc2)c1`, which “activity change, negative = cytotoxic” value is on record?
Its value is 12.7% (inactive).

Which activity change, negative = cytotoxic does the source give for `CN1CCN(CC(=O)N2c3ccccc3C(=O)Nc3cccnc32)CC1` here?
Its activity change, negative = cytotoxic is 4.32% [at 4.81 µM] (inactive).

For `CN(C)CC/C=C1\c2ccccc2COc2ccccc21`, which “activity change, negative = cytotoxic” value is on record?
Its value is -0.8% (inactive).

For `CN1C(=O)CC[C@H]1c1cccnc1`, which “activity change, negative = cytotoxic” value is on record?
Its value is 7.25% (inactive).

Which “activity change, negative = cytotoxic” value does the source give for `C[C@@H](O)[C@H]1C(=O)N2C(C(=O)O)=C(SCCN=CN)C[C@H]12` here?
Its value is -3.43% (inactive).

Which “activity change, negative = cytotoxic” value does the source give for `CN(C(=O)CCCOc1ccc2[nH]c(=O)ccc2c1)C1CCCCC1` here?
The value was -4.29% (inactive).

Which “activity change, negative = cytotoxic” value does the source give for `CCN(Cc1ccncc1)C(=O)C(CO)c1ccccc1` (stereo not given) here?
Its value is 6.17% (inactive).

With `CCN(CC)CCOCCOC(=O)C1(c2ccccc2)CCCC1` as the molecule, how does the “activity change, negative = cytotoxic” value read?
The value was 12.8% (inactive).

For `CCOC(=O)C1=C(C)NC(C)=C(C(=O)OC)C1c1cccc(Cl)c1Cl` (stereo not given), which “activity change, negative = cytotoxic” value is on record?
The value was 12.5% (inactive).

With `CCCN1C[C@H](CSC)C[C@@H]2c3cccc4[nH]cc(c34)C[C@H]21` as the molecule, how does the “activity change, negative = cytotoxic” value read?
The value was 5.52% (inactive).

Which “activity change, negative = cytotoxic” value does the source give for `NC(=O)c1cn(Cc2c(F)cccc2F)nn1` here?
The value was 16.6% (inactive).

With `CCN(CC)CC(=O)Nc1c(C)cccc1C` as the molecule, how does the “activity change, negative = cytotoxic” value read?
Its value is 1.44% (inactive).

Which “activity change, negative = cytotoxic” value does the source give for `CN=C(NC#N)NCCSCc1nc[nH]c1C` here?
Its value is 11.1% (inactive).

With `CN(C)C(=O)Oc1cccc([N+](C)(C)C)c1` as the molecule, how does the “activity change, negative = cytotoxic” value read?
Its value is 0% (inactive).

With `COc1ccc(CN(CCN(C)C)c2ccccn2)cc1` as the molecule, how does the “activity change, negative = cytotoxic” value read?
The value was 7.34% (inactive).

For `O=C1CC2(CCCC2)CC(=O)N1CCCCN1CCN(c2ncccn2)CC1`, which “activity change, negative = cytotoxic” value is on record?
The value was -0.267% (inactive).

For `CCN(CC)CCNC(=O)c1cc(S(C)(=O)=O)ccc1OC`, which “activity change, negative = cytotoxic” value is on record?
The value was 8.82% (inactive).

Which “activity change, negative = cytotoxic” value does the source give for `CNC1(C)C2CCC(C2)C1(C)C` (stereo not given) here?
The value was 2.12% (inactive).

Which “activity change, negative = cytotoxic” value does the source give for `CCN1CCc2nc(N)oc2CC1` here?
The value was 2% (inactive).

With `CN1CCN(C2=Nc3ccccc3Oc3ccc(Cl)cc32)CC1` as the molecule, how does the “activity change, negative = cytotoxic” value read?
The value was 4.49% (inactive).

For `c1cnc(N2CCN(Cc3ccc4c(c3)OCO4)CC2)nc1`, which “activity change, negative = cytotoxic” value is on record?
The value was 8.11% (inactive).

Source: PubChem BioAssay (NCATS)
